Laboratory results published in PubChem BioAssay AID1777 (Sanford-Burnham Center for Chemical Genomics, 2009).
The campaign covered roughly 280,000 compounds. About 50 (0.02%) were called active. The sample holds actives, similar compounds and a random draw of the others, so the mix is not that of the screen. Measured potencies and affinities stand elsewhere. A number with no mark means an inactive call. Rule as the data show it: active = activation above about 50% (passing the limit was not always enough); inactive = the rest.

Molecular target: Kappa-type opioid receptor (Homo sapiens) (UniProt P41145)
Sequence (P41145 whole entry, looked up): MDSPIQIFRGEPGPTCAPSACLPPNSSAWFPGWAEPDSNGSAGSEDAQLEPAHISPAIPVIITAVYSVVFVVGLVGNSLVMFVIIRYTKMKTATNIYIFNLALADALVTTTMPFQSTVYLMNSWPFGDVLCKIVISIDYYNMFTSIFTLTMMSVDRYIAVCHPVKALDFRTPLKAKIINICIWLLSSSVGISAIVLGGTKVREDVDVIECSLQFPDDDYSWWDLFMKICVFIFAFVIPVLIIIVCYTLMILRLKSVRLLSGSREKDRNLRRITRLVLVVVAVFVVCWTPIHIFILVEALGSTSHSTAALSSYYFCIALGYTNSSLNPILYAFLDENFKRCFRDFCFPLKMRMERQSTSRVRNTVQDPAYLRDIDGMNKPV
Assay: kappa opioid receptor activators – cell-based, luminescence, uHTS, primary screen (AID 1777)
Details: KOR beta-arrestin recruitment, at 10 µM, active compounds read high

SMILES	activation
COc1ccc(C(CNC(=O)Cc2ccc(Cl)c(Cl)c2)N(C)C)cc1 (stereo not given)	-2.4%
COc1ccc2nc(/N=C/c3c(O)n(-c4cccc(Cl)c4)c(=O)[nH]c3=O)sc2c1	2.9%
CCN1C(=O)N(CC)C(=O)C2(Cc3ccccc3N3CCN(c4ccccc4)CC32)C1=O (stereo not given)	2.7%
COC(=O)N1CCN(C(=O)Cc2ccc(Cl)c(Cl)c2)C(CN2CCCC2)C1 (stereo not given)	91.3% (active)
COc1ccc(C(CNC(=O)Cc2ccc(Cl)c(Cl)c2)N2CCCCC2)cc1 (stereo not given)	-2.4%
